Most compounds without a hit are left out; they make up all but 12% or so of the library.
HP1b binding inh = blocks HP1-beta chromodomain binding to methylated histone tails. AlphaScreen HP1-beta / biotin-H3K9me3 peptide binding. AID 540317. hit rate 0.56% among 390,000. Potency, µM (series often up to 114 µM), hits mostly inhibitors; note: nearly all actives have a fitted effect of over 70% in size
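AlphaScreen: HP1-beta (50 nM) preformed 30 min with biotin-H3(1-18)K9me3 peptide (50 nM) in PBS pH 7.4, 0.01% Tween-20. Compound added for 30 min at RT, then streptavidin donor/nickel chelate acceptor beads (10 ug/mL) for 30 min.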
BAZ2B block = blocks human BAZ2B; Q9UIF8; AlphaScreen BAZ2B-H3K14Ac peptide displacement; Potency, µM (doses to about 114 µM), hits mostly inhibitors; hit rate 4.4% among 360,000; note: nearly all actives have a fitted effect of over 60% in size
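Inhibition is scored as reduced AlphaScreen emission. The BAZ2B/b-H3(5-23)K14Ac complex (50 nM each) in PBS pH 7.4, 0.01% Tween-20 meets compound (up to 110 uM) for 30 min at RT before bead addition.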
G9a inh = G9a (human) methyltransferase inhibition | Potency, µM (doses to about 102 µM), actives largely listed as inhibitors | G9a H3K9 monomethylation, AlphaScreen, 2 h | hit rate 8.8% among 350,000 | AID 504332 | Q96KQ7; note: nearly all actives have a fitted effect of over 75% in size
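Methyltransferase reactions run at room temperature for 2 h (20 nM enzyme, 500 nM biotin-H3K9 peptide, 20 uM SAM) after a 15 min compound preincubation; product detected by AlphaScreen beads and anti-H3K9me1 antibody.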
L3MBTL1 inh = blocks human L3MBTL1. Q9Y468. AlphaScreen L3MBTL1–H3K9me1 peptide binding. Potency, µM (doses to about 57.1 µM), most hits filed as inhibitors. hit rate 0.66% among 230,000; note: nearly all actives have a fitted effect of over 60% in size
Target sequence (Q9Y468 whole entry, looked up): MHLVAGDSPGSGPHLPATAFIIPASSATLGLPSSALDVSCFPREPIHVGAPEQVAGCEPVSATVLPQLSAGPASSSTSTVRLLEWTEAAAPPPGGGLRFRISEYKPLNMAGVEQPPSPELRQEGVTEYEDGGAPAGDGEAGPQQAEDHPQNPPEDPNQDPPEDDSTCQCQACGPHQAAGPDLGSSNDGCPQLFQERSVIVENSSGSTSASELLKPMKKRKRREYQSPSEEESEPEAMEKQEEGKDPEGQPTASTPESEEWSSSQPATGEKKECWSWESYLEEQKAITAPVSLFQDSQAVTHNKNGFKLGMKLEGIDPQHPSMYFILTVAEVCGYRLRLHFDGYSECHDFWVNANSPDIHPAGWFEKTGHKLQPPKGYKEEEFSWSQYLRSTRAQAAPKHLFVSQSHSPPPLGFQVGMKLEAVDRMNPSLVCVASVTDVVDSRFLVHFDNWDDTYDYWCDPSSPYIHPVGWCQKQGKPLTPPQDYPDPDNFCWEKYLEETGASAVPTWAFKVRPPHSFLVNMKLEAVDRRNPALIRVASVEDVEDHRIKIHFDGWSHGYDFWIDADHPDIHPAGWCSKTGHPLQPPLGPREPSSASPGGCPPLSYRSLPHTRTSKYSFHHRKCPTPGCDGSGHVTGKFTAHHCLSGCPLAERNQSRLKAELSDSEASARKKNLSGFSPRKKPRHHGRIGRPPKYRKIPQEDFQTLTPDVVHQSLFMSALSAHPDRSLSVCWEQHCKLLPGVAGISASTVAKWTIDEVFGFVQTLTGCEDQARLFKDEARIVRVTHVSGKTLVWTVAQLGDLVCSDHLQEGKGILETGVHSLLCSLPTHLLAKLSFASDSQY
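First, the protein-peptide complex forms for 30 min at room temperature (L3MBTL1 50 nM, biotinylated H3K9me1 peptide 75 nM). Next, compounds are pin-transferred and incubated 30 min. Finally, AlphaScreen beads are added and read after 30 min.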
Sfp inh = blocks B. subtilis Sfp PPTase activity; Potency, µM, most hits filed as inhibitors; Q9F4F7; Biochemical Sfp PPTase activity, qHTS; hit rate 3.5% among 310,000;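 note: the enzyme is Sfp with the accession as filed and its product quenches rhodamine fluorescence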
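Sfp 15 nM + cpd, 15 min RT; start w/ rhodamine-CoA 5 uM, BHQ-2-YbbR 12.5 uM (final); 50 mM Hepes pH 7.6, 10 mM MgCl2, 0.01% NP-40, 0.01% BSA; read 525/598 nm at 0 and 30 min.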
JMJD2A Tudor inh = blocks the human JMJD2A Tudor domain; hit rate 4.4% among 390,000; AlphaScreen JMJD2A-Tudor / H3K4me3 peptide binding; O75164; AID 504339; Potency, µM (doses to about 114 µM), usual class: inhibitors; note: nearly all actives have a fitted effect of over 50% in size
Large screens that a line does not name were inactive. Calls come from the whole dose curve; as a rule, active = well fitted curve in the direction sought with a large enough effect; inconclusive = small, poorly fitted or top-dose-only effect, or another doubt; inactive = no such curve, though single readings can be large; an effect the other way counts as inactive or inconclusive.

CC1(C)OC(=O)C=C[C@@]2(C)C1C[C@@H](O)[C@]1(C)C2CC[C@@]2(C)C(c3ccoc3)OC(=O)[C@H]3O[C@]321 (some centres not stated)	none (no result: HP1b binding inh, BAZ2B block, G9a inh, L3MBTL1 inh, JMJD2A Tudor inh)
COc1cc(OC)c(NC(=O)N2CCc3c(sc4c3CCCC4)C2c2ccccc2)cc1Cl (configuration not stated)	G9a inh inconclusive, JMJD2A Tudor inh inconclusive (no result: L3MBTL1 inh, Sfp inh)
Cc1cccc(NCC(=O)NNC(=S)Nc2ccccc2)c1	G9a inh 32µM, JMJD2A Tudor inh inconclusive
Cn1cc(P(=S)(N2CCOCC2)N2CCOCC2)cc1P(=S)(N1CCOCC1)N1CCOCC1	G9a inh 45µM
COc1ccc(Cl)cc1NC(=O)CSc1nc2ccccc2nc1N1CCCCC1	none (no result: L3MBTL1 inh, Sfp inh)
CC(=O)Nc1ccc(NC(=O)c2nc(S(=O)(=O)Cc3cccc(C)c3)ncc2Cl)cc1	G9a inh 45µM (no result: L3MBTL1 inh)
COC(=O)CC1Oc2ccc(C)cc2NC1=O (configuration not stated)	none (no result: L3MBTL1 inh)
CCn1c(=O)c(C(=O)NCCCO)c(O)c2ccccc21	G9a inh inconclusive, JMJD2A Tudor inh 28µM (no result: BAZ2B block)
COc1cccc(-c2nc(S(=O)(=O)c3ccccc3)c(NCc3ccccc3)o2)c1	none (no result: L3MBTL1 inh, Sfp inh)
O=C1C(=O)N(Cc2cccnc2)C(c2cccc(Br)c2)/C1=C(/O)c1ccc2c(c1)OCO2 (configuration not stated)	G9a inh inconclusive, JMJD2A Tudor inh inconclusive (no result: L3MBTL1 inh)
CN(C)S(=O)(=O)c1ccc(NCC2COc3ccccc3O2)c([N+](=O)[O-])c1 (configuration not stated)	HP1b binding inh inconclusive, BAZ2B block inconclusive, G9a inh inconclusive, L3MBTL1 inh inconclusive, JMJD2A Tudor inh 25µM
COc1cccc(N2CCN(C(=O)c3cc4cc5cc(C)ccc5nc4s3)CC2)c1	none (no result: L3MBTL1 inh, Sfp inh)
Cc1cccc(NC(=O)CC(=O)Nc2cccc(C)c2)c1	none (no result: L3MBTL1 inh)
COc1cccc(C2c3c(ncn(-c4ccccc4OC)c3=N)Oc3ccc4ccccc4c32)c1 (configuration not stated)	JMJD2A Tudor inh 56µM (no result: HP1b binding inh, BAZ2B block, G9a inh, L3MBTL1 inh, Sfp inh)
COC(=O)c1cccc(Nc2c(-c3ccc(OC)cc3)nc3nc[nH]n23)c1	HP1b binding inh inconclusive, BAZ2B block inconclusive, JMJD2A Tudor inh inconclusive (no result: L3MBTL1 inh, Sfp inh)
COc1ccc(C(=O)OCC(=O)N2CCc3ccccc3C2)cc1OC	none (no result: BAZ2B block, G9a inh, Sfp inh)
COc1ccc(NC(=O)c2ccccc2)c([N+](=O)[O-])c1	BAZ2B block inconclusive, G9a inh 79.4µM
NC(=O)C1(S(=O)(=O)c2ccccc2)CCCCC1	none
COc1cccc(-n2c(-c3ccc(Cl)cc3)cc3c2CC(C)(C)CC3=O)c1	BAZ2B block 8.9µM, G9a inh inconclusive, JMJD2A Tudor inh 8.9µM (no result: L3MBTL1 inh, Sfp inh)
CC(=O)N1CCc2c(sc3c2c(=O)n(CCc2ccccc2)c(=O)n3Cc2cccc(C)c2)C1	none (no result: L3MBTL1 inh, Sfp inh)
O=C(CCCN1CCOCC1)c1ccc2c(c1)OCCO2	none
Cc1ccccc1/C=N/Nc1ccnc2cc(Cl)ccc12	JMJD2A Tudor inh inconclusive
Cc1cc(-c2ccccc2N)n[nH]1	BAZ2B block inconclusive, G9a inh 50µM
CC1(c2ccccc2Cl)NC(=O)N(CC(=O)Nc2ccc(N3CCOCC3)cc2)C1=O (configuration not stated)	none (no result: BAZ2B block, G9a inh, Sfp inh)
CCN1CCSc2ccc(C(=O)Nc3ccc(NC(C)=O)cc3)cc21	G9a inh 50µM (no result: L3MBTL1 inh)
Cc1ccc(Cl)cc1-n1c(=O)cc(N2CCN(c3ccccc3)CC2)[nH]c1=O	none (no result: L3MBTL1 inh, Sfp inh)
CC(C)(C)NC(=O)CN(Cc1ccc2c(c1)OCO2)C(=O)CCC(=O)Nc1nccs1	G9a inh 39.8µM
COc1ccc(N2CCN(C(CNC(=O)C(=O)NCC3CCCO3)c3ccco3)CC2)cc1 (configuration not stated)	G9a inh 32µM
CCOc1cc(N2CCOCC2)c(OCC)cc1NCC(=O)N1CCN(Cc2ccccc2)CC1	HP1b binding inh 20µM, BAZ2B block 20µM, Sfp inh 56µM, JMJD2A Tudor inh 0.79µM (no result: G9a inh, L3MBTL1 inh)

Screens as filed in PubChem BioAssay.
